Consider 40 molecules from PubChem BioAssay (Tox21).

Results filed as inconclusive are left out. Where a call stands in place of a potency, no number is given. A number with no mark means an inactive call. Active and inactive are the calls of the source. Calls come from the whole dose curve; as a rule, active = well fitted inhibition curve with a large enough effect in the repeat runs; inconclusive = weak or mixed curves; inactive = no such curve, though single readings can be large or run the other way.

This assay is described as follows: qHTS assay to identify small molecule antagonists of the estrogen related receptor (ERR) signaling pathway from Tox21 library (AID 1224848). Note: nearly all actives have a fitted effect of over 50% in size. The conditions noted are these: ERR reporter cell line, luciferase antagonist mode, 18 h; series mostly up to 92.4 µM. From the text:
U.S. Tox21 Program National Center for Advancing Translational Sciences [NCATS] NIH Chemical Genomics Center [NCGC] U.S. Environmental Protection Agency [EPA] National Institutes of Environmental Health Sciences [NIEHS] National Toxicology Program [NTP] U.S. Food and Drug Administration [FDA] Tox21 Assay Overview: Estrogen related receptors (ERRs), the first orphan nuclear receptors discovered, play an important role in the control of cellular energy metabolism. ERRs are required for high-energy production in response to the environmental challenges. ERR-alpha was also identified as an adverse marker for breast cancer progression; ERR-alpha-positive tumors have a poor prognosis. To screen and to identify environmental compounds that perturb the ERR signaling pathways could provide valuable information for potential therapeutic or preventive measures in the treatment of metabolic disease. For identifying ERR antagonists, ERR cell line (provided by NTP) has been used to screen Tox21 10K library.
Tox21 Assay Protocol Summary: The ERR cells were dispensed at 2,000 cells/5 ul/well in 1536-well white plates using a Multidrop dispenser. After the assay plates were incubated at a 37 C/5% CO2 incubator for 6 hours, 23 nL of compounds dissolved in DMSO, positive and negative controls or DMSO only was transferred to the assay plate by a pin tool. The plates were incubated at 37 C for 18 hours. 4 ul/well of One-Glo reagent was added into the assay plates using a Flying Reagent Dispenser. After 30-minute incubation at room temperature, the luminescence intensity in the plates was measured using a ViewLux plate reader.
Background: In qHTS, concentration-response curves come from the screen itself.
For `COc1ccc(-c2cc(=O)c3c(O)cc(O[C@@H]4O[C@H](CO[C@@H]5O[C@@H](C)[C@H](O)[C@@H](O)[C@H]5O)[C@@H](O)[C@H](O)[C@H]4O)cc3o2)cc1O`, the Potency result was “inactive”.
Regarding `BrCc1cccc(Oc2ccccc2)c1`, the Potency result is “inactive”.
On to `OCCCCC(O)CO` (stereo not given), for which the Potency entry was “inactive”.
In the case of `On1nnc2ccccc21`, the Potency result is “inactive”.
As to `C[Si](C)=O`, the activity, negative = inhibition is 1.05% [at 8.39 µM].
With `Cc1ccc(S(=O)(=O)O)c(C)c1`, the Potency result was “inactive”.
Still for that read-out and setting: in the case of `Cc1ccccc1OCC(O)CO` (stereo not given) it was “inactive”; in that of `O=C(NCC(O)CO)c1c(I)c(C(=O)NCC(O)CO)c(I)c(N(CCO)C(=O)CO)c1I` (stereo not given), “inactive”; in that of `CCCCCOC(=O)CCC`, “inactive”.
The same measure, in the same setting: in the case of `CC(C)CC(=O)O` it was “inactive”.
As for `CNC(=O)[C@H]1O[C@@H](n2cnc3c(NCc4cc(Cl)ccc4OCc4cc(C)no4)ncnc32)[C@H](O)[C@@H]1N`, the Potency result was “inactive”.
With `CCCCCCCCOS(=O)(=O)O`, the Potency result is “inactive”.
`CC(CC=O)CCCC(C)(C)O` (stereo not given): the Potency entry was “inactive”.
Turning to `COC(=O)CCCCCCCC(=O)OC`, the Potency entry was “inactive”.
Same read-out and setting: then `CN(C)c1ccc(C=O)cc1`, with “inactive”; and `Cc1ccsc1/C=C/C1=NCCCN1C`, with “inactive”.
Same read-out and setting: then `C=C(C)C(=O)OCC(C)(C)COC(=O)C(=C)C`, with “inactive”.
Consider `Nc1ccc(S(=O)(=O)Nc2ccc(Cl)nn2)cc1`, for which the Potency entry was “inactive”.
Take `CCCCC(CC)COCCO` (stereo not given): the Potency result is “inactive”.
With `CCn1ccc(NS(=O)(=O)c2ccc(N)cc2)nc1=O`, the Potency entry was “inactive”.
The same measure, in the same setting: then `CCCOC(OCCC)OCCC`, with “inactive”; and `CO[C@@H]1[C@@H](OC(N)=O)[C@@H](O)[C@H](Oc2ccc3c(O)c(NC(=O)c4ccc(O)c(CC=C(C)C)c4)c(=O)oc3c2C)OC1(C)C`, with “inactive”; and `CC/C=C\CC1=C(C)CCC1=O`, with “inactive”.
Same read-out and setting: in the case of `CCOc1cc(NC(C)=O)ccc1C(=O)OC` it was “inactive”.
For `O=S(O)(O)=S`, the activity, negative = inhibition is 8.94% [at 8.39 µM].
With `CCCCNC1CC(C)(C)NC(C)(C)C1`, the Potency entry is “inactive”.
Turning to `O=C1c2cccc3c2[C@H](CCC3)CN1[C@@H]1CN2CCC1CC2`, the Potency entry is “inactive”.
`CCN(CC)CC(=O)Nc1c(C)cccc1C`: the Potency result is “inactive”.
Take `C=C1CC/C=C(\C)CC[C@@H]2[C@@H]1CC2(C)C`: the Potency result is “inactive”.
On the same count and under the same terms, in the case of `CCCCCCCCC(=O)Cl` it was “inactive”.
The same measure, in the same setting: then `CC(=O)c1sc(C)nc1C`, with “inactive”.
Turning to `CN(C)CCOCCO`, the Potency result is “inactive”.
As for `C[C@@H](Oc1ccc(CNC(=O)c2cccnc2Oc2ccc3c(c2)OCO3)c(F)c1)C(=O)O`, the Potency entry was “inactive”.
For `CCNC(=O)C1CC(C)CCC1C(C)C` (stereo not given), the Potency entry was “inactive”.
Regarding `OCCC(F)(F)C(F)(F)C(F)(F)C(F)(F)C(F)(F)C(F)(F)C(F)(F)C(F)(F)F`, the Potency result is “inactive”.
Turning to `CN1CCN(CC(=O)N2c3ccccc3C(=O)Nc3cccnc32)CC1`, the activity, negative = inhibition is 0.334% [at 8.39 µM].
Turning to `COc1ccc(Br)c(C)c1`, the Potency entry was “inactive”.
Regarding `COC(=O)C1CC(=O)C(C(=O)OC)CC1=O` (stereo not given), the activity, negative = inhibition was -0.445% [at 8.39 µM].
For `N#Cc1ccc(C(=O)O)cc1`, the Potency result is “inactive”.
As to `Cc1cccc(C)c1NC(=O)c1ccccc1C(=O)O`, the Potency result is “inactive”.
